These results are taken from PubChem BioAssay (NCATS).

Experiment [1] is described as follows: qHTS of pediatric cancer cell lines to identify multiple opportunities for drug repurposing: Primary screen for Saos-2 cells (AID 1347097). Further: nearly all actives have a fitted effect of over 40% in size. Further: potency means the concentration at half of the fitted maximal effect. In short, it runs like this: (§1)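 ATP-based luminescence (CellTiter-Glo) quantifies viability after a 48-hour exposure. Compounds are dosed across 8 or 11 final concentrations; DMSO and 2.3 µM bortezomib serve as controls.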

The nature of experiment [2]: qHTS of pediatric cancer cell lines to identify multiple opportunities for drug repurposing: Primary screen for SK-N-SH cells (AID 1347098). Further: nearly all actives have a fitted effect of over 65% in size. Further: potency means the concentration at half of the fitted maximal effect. The gist of the method:
(§2)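 Cells (500-1,000/well) rested 5 h, then received compounds for 48 h; metabolically active cells were measured by CellTiter-Glo luminescence. Final concentrations spanned up to 46 µM (MIPE, 11-point) or 0.59 nM-46 µM (NPC, 8-point) in primary screens, 11-point in follow-ups.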
On the technique in general: qHTS replaces the single test concentration by a dilution series.

A short description of experiment [3]: qHTS of pediatric cancer cell lines to identify multiple opportunities for drug repurposing: Primary screen for NB1643 cells (AID 1347099). Further: nearly all actives have a fitted effect of over 50% in size. Further: potency means the concentration at half of the fitted maximal effect. In short, it runs like this: as §1
A short description of experiment [4]: qHTS of pediatric cancer cell lines to identify multiple opportunities for drug repurposing: Primary screen for LAN-5 cells (AID 1347100). Further: potency means the concentration at half of the fitted maximal effect. In short, it runs like this:
(§3)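 Cells (500-1,000/well) in growth media were settled 5 h at 37 degrees C, then given compounds for 48 h. Viability was read as CellTiter-Glo luminescence. Primary runs used MIPE at 11 points (0.78 nM-46 µM) and NPC at 8 points (0.59 nM-46 µM); follow-ups used 11 points.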

The nature of experiment [5]: qHTS of pediatric cancer cell lines to identify multiple opportunities for drug repurposing: Primary screen for BT-12 cells (AID 1347101). Further: nearly all actives have a fitted effect of over 25% in size. Further: potency means the concentration at half of the fitted maximal effect. In short, it runs like this: as §2
Experiment [6] can be described thus: qHTS of pediatric cancer cell lines to identify multiple opportunities for drug repurposing: Primary screen for Rh18 cells (AID 1347102). Further: nearly all actives have a fitted effect of over 65% in size. In short, it runs like this:
as §3

Experiment [7] in a line: qHTS of pediatric cancer cell lines to identify multiple opportunities for drug repurposing: Primary screen for OHS-50 cells (AID 1347103). Further: nearly all actives have a fitted effect of over 40% in size. Further: potency means the concentration at half of the fitted maximal effect. In short, it runs like this:
as §2

Experiment [8] in a line: qHTS of pediatric cancer cell lines to identify multiple opportunities for drug repurposing: Primary screen for RD cells (AID 1347104). Further: nearly all actives have a fitted effect of over 55% in size. Further: potency means the concentration at half of the fitted maximal effect. In short, it runs like this:
as §1

Experiment [9] in a line: qHTS of pediatric cancer cell lines to identify multiple opportunities for drug repurposing: Primary screen for MG 63 (6-TG R) cells (AID 1347105). Further: nearly all actives have a fitted effect of over 50% in size. Further: potency means the concentration at half of the fitted maximal effect. The gist of the method:
as §1

The nature of experiment [10]: qHTS of pediatric cancer cell lines to identify multiple opportunities for drug repurposing: Primary screen for control Hh wild type fibroblast cells (AID 1347106).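 Further: series mostly up to about 46 µM; a drop in luminescence marks cytotoxicity and a rise apparent proliferation; nearly all actives have a fitted effect of over 55% in size.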 The gist of the method:
as §3

A short description of experiment [11]: qHTS of pediatric cancer cell lines to identify multiple opportunities for drug repurposing: Primary screen for Rh41 cells (AID 1347108). Further: nearly all actives have a fitted effect of over 70% in size. Further: potency means the concentration at half of the fitted maximal effect. In short, it runs like this: as §1
Experiment [12] in a line: qHTS of pediatric cancer cell lines to identify multiple opportunities for drug repurposing: Confirmatory screen for NB1643 cells (AID 1347109). Further: nearly all actives have a fitted effect of over 45% in size. Further: potency means the concentration at half of the fitted maximal effect. The gist of the method:
as §3

A short description of experiment [13]: qHTS of pediatric cancer cell lines to identify multiple opportunities for drug repurposing: Confirmatory screen for A673 cells (AID 1347110).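 Further: cells exposed to compound for 48 h before the viability read; nearly all actives have a fitted effect of over 65% in size.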 Further: potency means the concentration at half of the fitted maximal effect. In short, it runs like this: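 qHTS titration format: primary MIPE 0.78 nM-46 µM (11 pts), NPC 0.59 nM-46 µM; confirmation 11 pts. 48 h, CTG luminescence.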
The nature of experiment [14]: qHTS of pediatric cancer cell lines to identify multiple opportunities for drug repurposing: Confirmatory screen for SK-N-MC cells (AID 1347111).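 Further: cells exposed to compound for 48 h before the readout; nearly all actives have a fitted effect of over 70% in size.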 Further: potency means the concentration at half of the fitted maximal effect. In short, it runs like this:
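Metabolically active cells were quantified by ATP-dependent luminescence (CellTiter-Glo, 15 min at room temperature) following 48 h treatment. Cells had been plated at 500-1,000 per well and settled for 5 h beforehand.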

Experiment [15] is described as follows: qHTS of pediatric cancer cell lines to identify multiple opportunities for drug repurposing: Confirmatory screen for LAN-5 cells (AID 1347113). Further: nearly all actives have a fitted effect of over 65% in size. The gist of the method: as §3
A short description of experiment [16]: qHTS of pediatric cancer cell lines to identify multiple opportunities for drug repurposing: Confirmatory screen for DAOY cells (AID 1347114). Further: nearly all actives have a fitted effect of over 65% in size. Further: potency means the concentration at half of the fitted maximal effect. The gist of the method: (§4)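 Viability measured as metabolically active cells via CellTiter-Glo luminescence following 48 hours of compound exposure, 11-point dilutions in confirmatory testing. 500-1,000 cells/well plated 5 hours before dosing; controls were DMSO and 2.3 µM bortezomib.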

Experiment [17] in a line: qHTS of pediatric cancer cell lines to identify multiple opportunities for drug repurposing: Confirmatory screen for SJ-GBM2 cells (AID 1347116). Further: nearly all actives have a fitted effect of over 60% in size. The gist of the method:
as §4

Experiment [18] in a line: qHTS of pediatric cancer cell lines to identify multiple opportunities for drug repurposing: Primary screen for NB-EBc1 cells (AID 1347095). Further: potency means the concentration at half of the fitted maximal effect. In short, it runs like this: as §1
A short description of experiment [19]: qHTS of pediatric cancer cell lines to identify multiple opportunities for drug repurposing: Primary screen for Rh30 cells (AID 1347107). Further: series mostly up to about 46 µM; nearly all actives have a fitted effect of over 75% in size. In short, it runs like this: as §3
Experiment [20] can be described thus: qHTS of pediatric cancer cell lines to identify multiple opportunities for drug repurposing: Primary screen for U-2 OS cells (AID 1347096). Further: nearly all actives have a fitted effect of over 50% in size. The gist of the method: as §3

Where “and” joins values, the source holds several entries; their conditions need not be identical. Equal values may be shown once. Records with an inconclusive call do not appear. Calls of active or inactive are those of the source. The call rests on the fitted dose curve; in most records, active means well fitted curve in the direction sought with a large enough effect; inconclusive means small, poorly fitted or top-dose-only effect, or another doubt; inactive means no such curve, though single readings can be large; an effect the other way counts as inactive or inconclusive.

For the molecule `Cn1nnc2c(C(N)=O)ncn2c1=O`, the Potency entry in experiment [1], in experiment [2], in [3], in [4], in experiment [5] and in experiment [6] was “inactive” each time. Also, the Potency result in experiment [7], in [8], in experiment [9], in experiment [10], in [11] and in [12] was “inactive” throughout. Also, the Potency entry in [13], in [14], in experiment [15], in [16] and in [17] was “inactive” throughout.

For the molecule `O=C(O)C1CCCN(CCC=C(c2ccccc2)c2ccccc2)C1` (stereo unspecified), the Potency result in experiment [18], in experiment [1], in experiment [3], in experiment [4], in experiment [5] and in experiment [6] was “inactive” each time. Also, the Potency entry in experiment [7], in experiment [8], in experiment [9], in [10] and in [19] was “inactive” in each case.

With `COC(=O)Nc1nc2ccc(S(=O)c3ccccc3)cc2[nH]1` (stereo unspecified), the Potency in experiment [18] was 473 nM (active) and 8.33 µM (active); in experiment [1], 8.33 µM (active); in experiment [2] it was 1.54 µM (active) and 19.2 µM (active); in [4], 944 nM (active) and 11.8 µM (active); in experiment [5], 2.46 µM (active); in experiment [7] it was 1.1 µM (active) and 24.3 µM (active). In addition, the Potency in experiment [9] is 668 nM (active) and 14.8 µM (active); in experiment [12] it was 1.85 µM (active); in experiment [13], 1.17 µM (active); in experiment [14], 1.47 µM (active); in experiment [16], 0.928 µM (active). Further, in [10], the Potency result was “inactive”.

Consider `CCOC(=O)[C@H](CCc1ccccc1)N[C@H]1CCc2ccccc2N(CC(=O)O)C1=O`, for which the Potency is 24.1 µM (active) in experiment [2], 27.3 µM (active) in experiment [5], 24.3 µM (active) in experiment [7] and 26.4 µM (active) in [8]. Moreover, in experiment [10], the Potency entry is “inactive”.

For the molecule `CCOC(=O)c1ccc(C#Cc2ccc3c(c2)C(C)(C)CCS3)nc1`, the Potency result in experiment [18], in experiment [2], in experiment [3], in [5], in experiment [6] and in [8] was “inactive” each time. The Potency result in experiment [9], in [10], in [19], in [11], in [12] and in experiment [15] was “inactive” throughout. Besides, the Potency entry in experiment [16] is “inactive”. For the same molecule, the Potency in [7] is 777 nM (active) and 54.4 nM (active).

On to `Nc1[nH]c(=O)ncc1F`, for which the Potency result in experiment [20], in [1], in experiment [2], in experiment [3], in [5] and in experiment [6] was “inactive” throughout. Further, the Potency entry in experiment [7], in experiment [8], in experiment [9], in [10], in experiment [19] and in experiment [11] was “inactive” in each case. Also, the Potency result in experiment [12], in [13], in [14] and in [16] was “inactive” each time.

For the molecule `CCN(CC)CC#CCOC(=O)C(O)(c1ccccc1)C1CCCCC1` (stereo unspecified), the Potency entry in experiment [18], in [1], in experiment [2], in [3], in experiment [6] and in [8] was “inactive” in each case. The Potency entry in [9], in experiment [10], in experiment [19] and in experiment [11] was “inactive” throughout.

Take `Nc1nc(N)c2nc(CNc3ccc(C(=O)NC(CCC(=O)O)C(=O)O)cc3)cnc2n1` (stereo unspecified): the Potency result in [20], in experiment [1], in [3], in [6], in [9] and in experiment [19] was “inactive” each time. Besides, the Potency entry in experiment [11], in experiment [12] and in experiment [15] was “inactive” in each case. Besides, the values for the Potency in [5], in experiment [13] and in [14] were 0.0485 µM (active), 1.04 µM (active) and 0.329 µM (active), respectively.

Take `O=C(NCC1CN(c2ccc(N3CCOCC3=O)cc2)C(=O)O1)c1ccc(Cl)s1` (stereo unspecified): the Potency entry in [18], in experiment [1], in [2], in experiment [3], in experiment [4] and in [6] was “inactive” each time. In addition, the Potency result in experiment [7], in experiment [8], in experiment [9], in [10], in experiment [19] and in [11] was “inactive” throughout. Moreover, the Potency result in experiment [16] and in experiment [17] was “inactive” in each case. Moreover, the Potency in experiment [14] is 2.93 µM (active).

Regarding `CC(=O)[C@H]1CC[C@H]2[C@@H]3CCC4=CC(=O)CC[C@]4(C)[C@H]3CC[C@]12C`, the Potency result in experiment [18] and in [10] was “inactive” each time. The Potency was 12.1 µM (active) in [2]; 2.96 µM (active) in [3]; 24.3 µM (active) in experiment [5]; 19.3 µM (active) in experiment [7]; 11.8 µM (active) in experiment [9].

With `Cc1cccc(N(C)C(=S)Oc2ccc3ccccc3c2)c1`, the Potency result in experiment [18], in experiment [4], in experiment [6], in [8], in experiment [9] and in experiment [10] was “inactive” each time. In addition, the Potency entry in experiment [19], in [11], in experiment [12], in [13], in experiment [15] and in experiment [17] was “inactive” throughout. Also, the values for the Potency in experiment [2] and in [7] were 15.2 µM (active) and 24.6 µM (active), respectively.

With `Cc1ccc(S(=O)(=O)N[C@@H](Cc2ccccc2)C(=O)CCl)cc1`, the Potency in [18] was 16.6 µM (active); in experiment [1], 9.35 µM (active); in experiment [2], 21.5 µM (active); in experiment [3], 20.9 µM (active); in experiment [4], 16.6 µM (active); in [7] it was 19.3 µM (active). For the same molecule, the Potency was 26.4 µM (active) in [8], 29.6 µM (active) in experiment [9] and 18.7 µM (active) in [11]. In addition, the Potency result in experiment [10] is “inactive”.

As for `CCCc1nc(C)c2c(=O)[nH]c(-c3cc(S(=O)(=O)N4CCN(CC)CC4)ccc3OCC)nn12`, the Potency is 12.2 µM (active) in experiment [5] and 14.8 µM (active) in [11]. For the same molecule, the Potency entry in [10] was “inactive”.
